Measured values reported in PubChem BioAssay (NCI).
About 79,000 compounds went through this panel and 15% of them were active in at least one assay; those are over-represented in the sample as a whole. Unmarked numbers belong to inactive results. Calls of active or inactive are those of the source. No stated cut-off is given here; in the data, active means growth inhibition above about 70%; inactive means the rest.

How the values were obtained:
[1] = NCI Yeast Anticancer Drug Screen. Data for the rad52 strain (AID 147);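 further: 0% = growth of vehicle-treated control cultures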; settings: S. cerevisiae rad52 mutant growth inhibition, hits give high values
Method in brief: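 Inhibition of yeast growth, referenced to vehicle controls, was the measured output for a strain with defective DNA damage repair.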

[2] = NCI Yeast Anticancer Drug Screen. Data for the rad50EPP+ strain (AID 151);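 further: 0% = growth of vehicle-treated control cultures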; settings: S. cerevisiae rad50 mutant strain, hits give high values
Method in brief: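 Genetically defined yeast (rad50EPP+, DNA damage repair alteration) is grown with compound, and inhibition of growth is expressed relative to vehicle-treated controls.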

[3] = NCI Yeast Anticancer Drug Screen. Data for the mgt1 strain (AID 153); settings: S. cerevisiae mgt1 mutant growth inhibition, hits give high values
Method in brief: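 In the mgt1 strain, test compounds were added and growth inhibition was determined relative to vehicle-treated controls.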

[4] = NCI Yeast Anticancer Drug Screen. Data for the rad50 strain (AID 155);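 further: 0% = growth of vehicle-only cultures of the same strain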; settings: S. cerevisiae rad50 strain growth inhibition, hits give high values
Method in brief: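 Vehicle-treated cultures provide the reference for the growth inhibition reported for compound-exposed, repair-deficient yeast.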

[5] = NCI Yeast Anticancer Drug Screen. Data for the mec2-1 strain (AID 157); settings: S. cerevisiae mec2-1 strain, hits give high values
Method in brief: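 Each compound was tested on mec2-1 yeast, a strain altered in DNA damage repair or cell cycle control. Growth inhibition is reported relative to vehicle.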

[6] = NCI Yeast Anticancer Drug Screen. Data for the rad14 strain (AID 159);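 further: 0% = growth of vehicle-treated control cultures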; settings: S. cerevisiae rad14 strain growth inhibition, hits give high values
Method in brief: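 Inhibition of growth is reported for a repair-deficient yeast mutant following compound treatment, calculated relative to cultures that received vehicle.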

[7] = NCI Yeast Anticancer Drug Screen. Data for the sgs1 mgt1 strain (AID 161);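 further: 0% = growth of cultures given vehicle only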; settings: S. cerevisiae sgs1 mgt1 strain, hits give high values
Method in brief: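 Read-out: growth inhibition vs vehicle controls. Cells: mutant yeast strain deficient in DNA damage repair.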

[8] = NCI Yeast Anticancer Drug Screen. Data for the CLN2oe strain (AID 163);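 further: 0% = growth of vehicle-only control cultures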; settings: S. cerevisiae CLN2oe strain, hits give high values
Method in brief: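 First, the altered yeast strain was treated with each compound; second, its growth was measured; finally, inhibition was derived by comparison with vehicle controls.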

[9] = NCI Yeast Anticancer Drug Screen. Data for the cln2 rad14 strain (AID 165);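 further: 0% = growth equal to vehicle treated cultures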; settings: S. cerevisiae cln2 rad14 strain, hits give high values
Method in brief: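 Test compounds were added to cln2 rad14 yeast cultures; inhibition of growth was then determined by comparison with vehicle treatment.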

[10] = NCI Yeast Anticancer Drug Screen. Data for the bub3 strain (AID 167); settings: S. cerevisiae bub3 mutant strain, hits give high values
Method in brief: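 Mutant yeast screening strain plus compound; vehicle-treated cultures serve as the 0% inhibition reference.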

[11] = NCI Yeast Anticancer Drug Screen. Data for the wt2 strain (AID 169); settings: S. cerevisiae wt2 strain growth inhibition, hits give high values
Method in brief: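 The panel's yeast strains carry defined changes in DNA repair or cell cycle genes. Each strain is grown with compound, and growth loss is scored relative to vehicle.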

[12] = NCI Yeast Anticancer Drug Screen. Data for the mlh1 strain (AID 171);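 further: 0% = growth of vehicle-treated control cultures of the same strain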; settings: S. cerevisiae mlh1 strain growth inhibition, hits give high values
Method in brief: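 Inhibition values reflect reduced yeast growth in the presence of compound, referenced to vehicle controls, using a strain chosen for its alteration in DNA repair or cell cycle control.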

[13] = NCI Yeast Anticancer Drug Screen. Data for the sgs1 strain (AID 173);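 further: 0% = growth of vehicle-only control cultures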; settings: S. cerevisiae sgs1 mutant, hits give high values
Method in brief: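 Vehicle-treated cultures served as reference for growth inhibition of a yeast strain altered in DNA damage repair or cell cycle control after compound exposure.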

[14] = NCI Yeast Anticancer Drug Screen. Data for the mlh1 rad18 strain (AID 175); settings: S. cerevisiae mlh1 rad18 strain growth inhibition, hits give high values
Method in brief: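 Inhibition values reflect reduced growth of mutant yeast versus vehicle-treated controls following compound exposure; the mutations affect DNA damage repair.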

[15] = NCI Yeast Anticancer Drug Screen. Data for the rad18 strain (AID 177); settings: S. cerevisiae rad18 mutant growth inhibition, hits give high values
Method in brief: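 Steps: expose repair-mutant yeast to compound; measure growth; express as inhibition relative to vehicle control.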

[16] = at 5.0 µM (retest, dose inferred, filed as 0.5)
[17] = at 50.0 µM (retest, dose inferred, filed as 5.0)

Q: Which results are given for `CCCCC(CC)C(=O)[O][Sn]([CH2]CCC)([CH2]CCC)[O]C(=O)C(CC)CCCC` (stereo not drawn)?
A: growth inhibition ([1]; at 1.2 µM): 6%; growth inhibition ([1]; at 3.7 µM): 11%; growth inhibition ([1]; at 11.0 µM): 47%; growth inhibition ([1]; at 33.0 µM): 92% (active); growth inhibition ([1]; at 100.0 µM): 98% (active); growth inhibition ([2]; at 1.2 µM): 18%; growth inhibition ([2]; at 3.7 µM): 6%; growth inhibition ([2]; at 11.0 µM): 8%; growth inhibition ([2]; at 33.0 µM): 12%; growth inhibition ([2]; at 100.0 µM): 29%; growth inhibition ([3]; at 1.2 µM): -11%; growth inhibition ([3]; at 3.7 µM): 9%; growth inhibition ([3]; at 11.0 µM): 60%; growth inhibition ([3]; at 33.0 µM): 95% (active); growth inhibition ([3]; at 100.0 µM): 98% (active); growth inhibition ([4]; at 1.2 µM): 14%; growth inhibition ([4]; at 3.7 µM): 11%; growth inhibition [4, 16]: 50%; growth inhibition ([4]; at 11.0 µM): 51%; growth inhibition ([4]; at 33.0 µM): 92% (active); growth inhibition [4, 17]: 98% (active); growth inhibition ([4]; at 50.0 µM): 86.4% (active); growth inhibition ([4]; at 100.0 µM): 97% (active); growth inhibition ([5]; at 1.2 µM): -11%; growth inhibition ([5]; at 3.7 µM): 14%; growth inhibition [5, 16]: 72% (active); growth inhibition ([5]; at 11.0 µM): 56%; growth inhibition ([5]; at 33.0 µM): 94% (active); growth inhibition [5, 17]: 69%; growth inhibition ([5]; at 50.0 µM): 87.7% (active); growth inhibition ([5]; at 100.0 µM): 98% (active); growth inhibition ([6]; at 1.2 µM): -8%; growth inhibition ([6]; at 3.7 µM): 3%; growth inhibition ([6]; at 11.0 µM): 47%; growth inhibition ([6]; at 33.0 µM): 90% (active); growth inhibition ([6]; at 100.0 µM): 97% (active); growth inhibition [7, 16]: 2%; growth inhibition [7, 17]: 95% (active); growth inhibition ([7]; at 50.0 µM): 89.4% (active); growth inhibition ([8]; at 1.2 µM): -21%; growth inhibition ([8]; at 3.7 µM): 5%; growth inhibition ([8]; at 11.0 µM): 37%; growth inhibition ([8]; at 33.0 µM): 92% (active); growth inhibition ([8]; at 100.0 µM): 98% (active); growth inhibition [9, 16]: 59%; growth inhibition [9, 17]: 97% (active); growth inhibition ([9]; at 50.0 µM): 86.2% (active); growth inhibition ([10]; at 1.2 µM): 6%; growth inhibition ([10]; at 3.7 µM): 18%; growth inhibition [10, 16]: 44%; growth inhibition ([10]; at 11.0 µM): 68%; growth inhibition ([10]; at 33.0 µM): 95% (active); growth inhibition [10, 17]: 93% (active); growth inhibition ([10]; at 50.0 µM): 89.8% (active); growth inhibition ([10]; at 100.0 µM): 98% (active); growth inhibition ([11]; at 1.2 µM): -27%; growth inhibition ([11]; at 3.7 µM): -10%; growth inhibition ([11]; at 11.0 µM): 49%; growth inhibition ([11]; at 33.0 µM): 90% (active); growth inhibition ([11]; at 100.0 µM): 98% (active); growth inhibition ([12]; at 1.2 µM): -38%; growth inhibition ([12]; at 3.7 µM): -21%; growth inhibition ([12]; at 11.0 µM): 33%; growth inhibition ([12]; at 33.0 µM): 88% (active); growth inhibition ([12]; at 100.0 µM): 97% (active); growth inhibition ([13]; at 1.2 µM): 2%; growth inhibition ([13]; at 3.7 µM): -5%; growth inhibition ([13]; at 11.0 µM): 37%; growth inhibition ([13]; at 33.0 µM): 89% (active); growth inhibition ([13]; at 100.0 µM): 97% (active); growth inhibition [14, 16]: 58%; growth inhibition [14, 17]: 98% (active); growth inhibition ([14]; at 50.0 µM): 88.8% (active); growth inhibition ([15]; at 1.2 µM): -2%; growth inhibition ([15]; at 3.7 µM): 0%; growth inhibition ([15]; at 11.0 µM): 46%; growth inhibition ([15]; at 33.0 µM): 91% (active); growth inhibition ([15]; at 100.0 µM): 97% (active)
